Assay results from PubChem BioAssay (Tox21).
Where “and” joins values, the source holds several entries; their conditions need not be identical. Equal values may be shown once. Records with an inconclusive call do not appear. A call without a number means that no potency is given here. Where a structure was tested more than once in an assay, its records may differ in their call. Calls of active or inactive are those of the source. Unless noted, the call rests on the fitted dose curve; in most records, active means well fitted curve in the direction sought with a large enough effect in the repeat runs; inconclusive means weak or mixed curves; inactive means no such curve, though single readings can be large; an effect the other way counts as inactive or inconclusive.

Experiments:
[1] = A CellTox Green Cytotoxicity Assay to monitor cytotoxicity in HepG2 cells - 0 hour (AID 1224882); further: nearly all actives have a fitted effect of over 35% in size
In short: (§1)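 HepG2 cells were seeded together with the CellTox Green dye at 600 cells/well, left 5 h at 37 C/5% CO2, then given compounds in DMSO. Fluorescence from dye bound to dead-cell DNA was read repeatedly over 40 h of treatment at 37 C.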

[2] = A CellTox Green Cytotoxicity Assay to monitor cytotoxicity in HepG2 cells - 32 hour (AID 1224883); further: nearly all actives have a fitted effect of over 50% in size
In short: as §1

[3] = A CellTox Green Cytotoxicity Assay to monitor cytotoxicity in HEK293 cells - 8 hour (AID 1224884); further: nearly all actives have a fitted effect of over 35% in size
In short: (§2)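 HEK293 cells premixed with CellTox Green dye were seeded at 600 cells/well and left 5 h at 37 C/5% CO2 before pin transfer of 23 nL compound in DMSO. Fluorescence from dye bound to dead-cell DNA was read during 40 h treatment.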

[4] = qHTS RealTime-Glo MT Cell Viability Assay in HEK293 cells - 24 hour (AID 1224886); further: nearly all actives have a fitted effect of over 50% in size; further: potency means the concentration at half of the fitted maximal effect
In short: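 Assay medium contained NanoLuc luciferase plus cell-permeant prosubstrate, added with HEK293 cells at 600 cells/well. After 5 h at 37 C/5% CO2 compounds were added; plates stayed at 37 C for 40 h with serial luminescence reads.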

[5] = qHTS RealTime-Glo MT Cell Viability Assay in HEK293 cells - 8 hour (AID 1224887); further: nearly all actives have a fitted effect of over 50% in size; further: potency means the concentration at half of the fitted maximal effect
In short: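 HEK293 cells mixed with RealTime-Glo reagents (NanoLuc plus cell-permeant prosubstrate) at 600 cells/well, preincubated 5 h at 37 C/5% CO2, then given 23 nL compound in DMSO. Nonlytic luminescence from viable cells was read at 0, 8, 16, 24, 32 and 40 h.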

[6] = A CellTox Green Cytotoxicity Assay to monitor cytotoxicity in HEK293 cells - 16 hour (AID 1224888); further: nearly all actives have a fitted effect of over 35% in size
In short: as §2

[7] = qHTS RealTime-Glo MT Cell Viability Assay in HepG2 cells - 0 hour (AID 1224889); further: nearly all actives have a fitted effect of over 50% in size
In short: (§3)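 qHTS, HepG2, 600 cells/well, RealTime-Glo (NanoLuc + prosubstrate) added with cells; 5 h preincubation; DMSO compound addition; 37 C; luminescence at 0/8/16/24/32/40 h.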

[8] = A CellTox Green Cytotoxicity Assay to monitor cytotoxicity in HepG2 cells - 8 hour (AID 1224890); further: nearly all actives have a fitted effect of over 45% in size
In short: as §1

[9] = qHTS assay to identify small molecule antagonists of the estrogen receptor alpha (ER-alpha) signaling pathway using the BG1 cell line in the presence of 0.1 nM 17-beta-estradiol - cell viability counter screen (AID 1259241); further: nearly all actives have a fitted effect of over 40% in size; further: potency means the concentration at half of the fitted maximal effect
In short: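 Cells were plated and left 24 hr, compounds in DMSO were pinned in, 17beta-estradiol was added to 0.1 nM final, and after 22 hr CellTiter-Fluor reagent was added for 30 min before fluorescence was read.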

[10] = qHTS assay to identify small molecule antagonists of the androgen receptor (AR) signaling pathway using the MDA cell line in the presence of 0.5 nM R1881 - cell viability counter screen (AID 1259242); further: nearly all actives have a fitted effect of over 45% in size; further: potency means the concentration at half of the fitted maximal effect
In short: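 MDA-kb2 cells (human breast carcinoma, stably carrying MMTV-luciferase reporter) were exposed to compounds with 0.5 nM R1881 (final) for 16 hr at 37C, 0% CO2; viability then read as live-cell protease fluorescence (CellTiter-Fluor, 30 min) in the same wells.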

[11] = molecular target: Estrogen receptor (Homo sapiens) (UniProt P03372); assay: qHTS assay to identify small molecule antagonists of the estrogen receptor alpha (ER-alpha) signaling pathway using the BG1 cell line in the presence of 0.1 nM 17-beta-estradiol (AID 1259244); further: nearly all actives have a fitted effect of over 50% in size; further: potency means the concentration at half of the fitted maximal effect
In short: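 VM7Luc4E2 cells (endogenous full-length ER-alpha, stable 4xERE-luciferase) were grown 5 days in phenol red-free medium with charcoal-stripped FBS, then exposed 22 h at 37C to compounds plus 0.1 nM (final) 17beta-estradiol; ONE-Glo luminescence read-out.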

[12] = qHTS assay to identify small molecule HDAC inhibitors (AID 1259364); further: nearly all actives have a fitted effect of over 45% in size; further: potency means the concentration at half of the fitted maximal effect
In short: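 Wild-type HCT-116 cells were plated overnight, exposed to compounds for 2 h at 37 °C, then given HDAC-Glo class I/II luminogenic reagent for 30 min at room temperature before luminescence was read.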

[13] = qHTS assay to identify small molecule HDAC inhibitors - cell viability counter screen (AID 1259365); further: nearly all actives have a fitted effect of over 50% in size; further: potency means the concentration at half of the fitted maximal effect
In short: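 Counter screen in wild-type HCT-116 cells: compounds dissolved in DMSO are pin-transferred onto overnight-plated cells and left 2hr at 37C. ATP-based CellTiter-Glo luminescence then measures viable cells.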

[14] = qHTS assay to identify small molecule antagonists of the sonic hedgehog signaling (Shh) pathway - cell viability counter screen (AID 1259367); further: nearly all actives have a fitted effect of over 55% in size; further: potency means the concentration at half of the fitted maximal effect
In short: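 Cells: 3T3 Gli1-Luc, 2,000/well, 4 hr pre-incubation. Compounds in DMSO, then conditioned medium. Incubation 24 hr, 37C, 5% CO2. CellTiter-Fluor at 23 hr, 1 hr, fluorescence.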

[15] = qHTS assay to identify small molecule agonists of the sonic hedgehog signaling (Shh) pathway (AID 1259368; calls by dose curve; further: series mostly up to about 92 µM; nearly all actives have a fitted effect of over 15% in size)
In short: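 NIH/3T3-derived 3T3Gli1-Luc cells carrying a stably integrated Gli1 response element–firefly luciferase reporter were plated, left 4 hr at 37 C, then given compounds in DMSO for 24 hr. Luminescence was read 30 min after adding luciferase reagent.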

[16] = qHTS assay to identify small molecule antagonists of the sonic hedgehog signaling (Shh) pathway (AID 1259369; calls by dose curve; further: nearly all actives have a fitted effect of over 45% in size; further: potency means the concentration at half of the fitted maximal effect)
In short: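 NIH/3T3-derived 3T3Gli1-Luc cells with stably integrated Gli1-Luc reporter were preincubated 4hr at 37 C, then given compounds in DMSO plus Shh conditioned medium and incubated 24hr. Firefly luciferase luminescence read after 30min reagent at room temperature.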

[17] = qHTS RealTime-Glo MT Cell Viability Assay in HepG2 cells - 16 hour (AID 1224885); further: nearly all actives have a fitted effect of over 50% in size
In short: as §3

[18] = molecular target: Androgen receptor (Homo sapiens) (UniProt P10275); assay: qHTS assay to identify small molecule antagonists of the androgen receptor (AR) signaling pathway using the MDA cell line in the presence of 0.5 nM R1881 (AID 1259243); further: nearly all actives have a fitted effect of over 50% in size; further: potency means the concentration at half of the fitted maximal effect
In short: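 MDA-kb2 human breast carcinoma cells carrying an MMTV-luciferase reporter (AR- and GR-responsive) were plated, rested 5 hr at 37C, dosed with compounds, then stimulated with 0.5 nM R1881 (final) for 16 hr; luminescence was read after ONE-Glo.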

[19] = qHTS assay to identify small molecule phospholipidosis (PLD) inducers (AID 1259344; active means well fitted curve in the direction sought with a large enough effect; an effect the other way counts as inactive or inconclusive)
In short: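 Phospholipidosis is scored by imaging LipidTOX-stained pits in HepG2 cells exposed to compound for 24 h at 37 C; pit counts and integrated intensities per well and per cell serve as outputs.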

[20] = qHTS assay to identify small molecule agonists of the sonic hedgehog signaling (Shh) pathway - cell viability counter screen (AID 1259366); further: nearly all actives have a fitted effect of over 50% in size; further: potency means the concentration at half of the fitted maximal effect
In short: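 Cells are plated at 2,000 per well and left 4hr at 37C, 5% CO2 before compound addition. After 23hr of treatment, CellTiter-Fluor reagent is added for 1hr at 37C and fluorescence is measured.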

Sequence of Androgen receptor (Homo sapiens) (P10275 whole entry, looked up): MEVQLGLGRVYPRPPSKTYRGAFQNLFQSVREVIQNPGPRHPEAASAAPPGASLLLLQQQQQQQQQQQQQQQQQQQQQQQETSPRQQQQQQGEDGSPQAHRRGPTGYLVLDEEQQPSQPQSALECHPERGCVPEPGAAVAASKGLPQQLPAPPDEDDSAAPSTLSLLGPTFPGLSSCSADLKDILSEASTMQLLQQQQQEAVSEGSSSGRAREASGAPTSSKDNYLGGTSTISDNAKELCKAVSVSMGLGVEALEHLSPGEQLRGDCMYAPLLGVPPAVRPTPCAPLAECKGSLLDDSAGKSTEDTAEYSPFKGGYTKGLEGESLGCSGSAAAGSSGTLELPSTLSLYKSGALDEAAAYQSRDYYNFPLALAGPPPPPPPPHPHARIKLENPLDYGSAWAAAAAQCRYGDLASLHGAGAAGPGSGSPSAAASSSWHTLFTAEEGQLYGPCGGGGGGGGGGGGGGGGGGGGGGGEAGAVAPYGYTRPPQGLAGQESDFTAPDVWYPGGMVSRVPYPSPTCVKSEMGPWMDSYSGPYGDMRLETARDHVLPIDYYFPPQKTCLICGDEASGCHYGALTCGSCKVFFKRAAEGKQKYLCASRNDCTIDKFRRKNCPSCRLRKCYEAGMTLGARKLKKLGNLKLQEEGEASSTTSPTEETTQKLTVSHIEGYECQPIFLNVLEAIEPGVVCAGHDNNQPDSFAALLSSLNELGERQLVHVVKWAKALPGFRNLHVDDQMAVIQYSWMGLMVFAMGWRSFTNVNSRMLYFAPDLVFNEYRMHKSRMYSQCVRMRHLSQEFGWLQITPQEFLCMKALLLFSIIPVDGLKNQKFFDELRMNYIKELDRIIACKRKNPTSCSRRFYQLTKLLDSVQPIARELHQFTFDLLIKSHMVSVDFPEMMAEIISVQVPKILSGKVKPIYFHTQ
Sequence of Estrogen receptor (Homo sapiens) (P03372 whole entry, looked up): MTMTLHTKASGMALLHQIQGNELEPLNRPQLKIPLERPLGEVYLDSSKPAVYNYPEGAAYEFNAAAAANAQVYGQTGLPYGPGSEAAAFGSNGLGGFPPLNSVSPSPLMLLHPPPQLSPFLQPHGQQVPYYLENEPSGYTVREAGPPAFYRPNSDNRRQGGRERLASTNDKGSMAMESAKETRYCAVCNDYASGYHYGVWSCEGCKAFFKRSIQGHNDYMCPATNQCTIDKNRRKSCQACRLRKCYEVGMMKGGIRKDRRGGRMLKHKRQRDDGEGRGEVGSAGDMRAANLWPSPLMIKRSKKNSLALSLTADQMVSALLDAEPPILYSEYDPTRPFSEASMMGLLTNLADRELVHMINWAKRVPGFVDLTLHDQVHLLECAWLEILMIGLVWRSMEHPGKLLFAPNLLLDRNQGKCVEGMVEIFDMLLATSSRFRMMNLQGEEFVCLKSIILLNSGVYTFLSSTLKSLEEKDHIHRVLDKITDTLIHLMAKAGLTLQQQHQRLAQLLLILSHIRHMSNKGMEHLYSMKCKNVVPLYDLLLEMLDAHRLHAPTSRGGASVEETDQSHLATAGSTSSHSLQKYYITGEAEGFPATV

| SMILES | Potency [1] | Potency [2] | Potency [3] | Potency [4] | Potency [5] | Potency [6] | Potency [7] | Potency [8] | Potency [9] | Potency [10] | Potency [11] | Potency [12] | Potency [13] | Potency [14] | Potency [15] | Potency [16] | Potency [17] | Potency [18] | Potency [19] | Potency [20] |
| --- | --- | --- | --- | --- | --- | --- | --- | --- | --- | --- | --- | --- | --- | --- | --- | --- | --- | --- | --- | --- |
| C=C(C)C(=O)O | inactive | inactive | inactive | inactive | inactive | inactive | inactive | inactive | inactive | inactive | inactive | inactive | inactive | inactive | inactive | inactive | – | – | – | – |
| Nc1nc(=S)c2[nH]cnc2[nH]1 | inactive | inactive | inactive | – | inactive | inactive | – | inactive | inactive | inactive | inactive | inactive | inactive | inactive | inactive | 842 nM (active) and 545 nM (active) and 596 nM (active) | inactive | inactive | inactive | inactive |
| C/C=C/c1ccc(OCC)c(O)c1 | inactive | inactive | inactive | inactive | inactive | – | inactive | inactive | inactive | inactive | – | – | – | inactive | inactive | inactive | inactive | – | – | – |
| NCCCCCC(=O)O | inactive | inactive | inactive | – | inactive | inactive | inactive | – | inactive | inactive | inactive | inactive | – | inactive | inactive | inactive | – | – | inactive | inactive |
| Cc1cccc([N+](=O)[O-])c1C(=O)O | inactive | inactive | inactive | – | inactive | inactive | inactive | – | inactive | inactive | inactive | – | inactive | inactive | inactive | inactive | – | – | – | inactive |
| O=C(O)c1cn(-c2ccc(F)cc2)c2cc(N3CCNCC3)c(F)cc2c1=O | inactive | inactive | inactive | inactive | inactive | inactive | – | inactive | inactive | inactive | – | inactive | inactive | inactive | inactive | inactive | – | – | inactive | – |
| CC(=O)OCCOCCOCCOC(C)=O | inactive | inactive | inactive | inactive | inactive | inactive | inactive | inactive | – | inactive | inactive | inactive | inactive | inactive | inactive | inactive | – | – | – | inactive |
| CCCCCCC(O)CCCCCCCCCCC(=O)O (centres undefined) | inactive | inactive | – | inactive | inactive | inactive | inactive | inactive | inactive | inactive | – | inactive | inactive | inactive | inactive | 27.4 µM (active) | inactive | – | – | – |
| O=S(=O)(O)c1ccc2nc(-c3ccccc3)[nH]c2c1 | inactive | inactive | – | inactive | inactive | inactive | inactive | inactive | inactive | inactive | – | 732 nM (active) and 668 nM (active) | 23.2 µM (active) | inactive | inactive | inactive | inactive | – | inactive | inactive |
| Nc1ccc(O)cc1 | inactive | inactive | inactive | 40.4 µM (active) and inactive | 40.4 µM (active) and inactive | – | – | inactive | – | 50.4 µM (active) and inactive | 28.4 µM (active) and inactive | inactive | – | 31.8 µM (active) and inactive | inactive | 7.99 µM (active) and inactive | – | 25.3 µM (active) and inactive | inactive | 17.9 µM (active) |
| O=C(O[C@@H]1Cc2c(O)cc(O)cc2O[C@@H]1c1cc(O)c(O)c(O)c1)c1cc(O)c(O)c(O)c1 | inactive | inactive | inactive | – | – | – | inactive | inactive | – | – | inactive | – | inactive | 23.4 µM (active) | inactive | 27.4 µM (active) | – | – | – | 27.4 µM (active) and 26.3 µM (active) |
| O=C1Nc2ccccc2C1(c1ccc(O)cc1)c1ccc(O)cc1 | inactive | inactive | inactive | inactive | inactive | – | inactive | – | 0.298 µM (active) | inactive | 486 nM (active) and 237 nM (active) | inactive | – | 48.6 µM (active) | inactive | 34.4 µM (active) | – | – | – | 27.3 µM (active) and 9.44 µM (active) |
